# Calls of active or inactive are those of the source.
# How the values were obtained:
# [1] = tested on: PRMT1 (protein arginine N-methyltransferase 1); assay: PRMT1 binders on small-molecule microarrays, primary screen, biochemical, small-molecule microarray, 635 nm fluorescence (AID 1088); conditions: small-molecule microarray binding, higher = more signal;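 also: binding of Prmt1 protein to compounds spotted on small-molecule microarray slides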
# [2] = yeast growth modulation, basal conditions, primary screen, YJM789 clinical isolate, OD600, 24 h (AID 1089);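 also: growth of clinical yeast isolate S. cerevisiae YJM 789 seeded 1000 cells per well; test concentration not given here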; conditions: S. cerevisiae YJM789 growth, higher = more signal, called active from +8 up or from −8 down
# [3] = fission yeast growth modulation, primary screen, strain 972, OD600, 24 h, no modulator (AID 1090);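 also: basal condition with compound alone and no growth modifier present; test concentration not given here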; conditions: S. pombe 972 growth, higher = more signal, called active from +8 up or from −8 down
# [4] = S. cerevisiae growth modulation with rapamycin, primary screen, strain BY4716, OD600, 96 h (AID 1091); conditions: higher = more signal, called active from +8 up or from −8 down; also: test concentration not given here
# [5] = target: Torsin-1A-interacting protein 2 (Homo sapiens) (UniProt Q8NFQ8); assay: LULL1 binders on small-molecule microarray, primary screen, cell lysate, human LULL1 lysate, 635/667 nm fluorescence (AID 1092); conditions: hLULL1 lysate binding, 635 nm fluorescence, higher = more signal;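 also: probe is lysate of COS7 cells overexpressing human LULL1; score merges per-feature 667 nm fluorescence with signal-to-noise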
# [6] = E. coli growth modulation, two-sided OD650, primary screen, E. coli filamentation project, strain DRC41, 24 h (AID 1093); conditions: OD650, 24 h, higher = more signal, called active from +8 up or from −8 down;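 also: MC1000 strain lacking acrAB efflux and sulA so SOS filamentation is blocked; test concentration not given here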
# [7] = small-molecule microarray binders of probe aLefty2, primary screen, biochemical, biotinylated probe, 635/667 nm fluorescence (AID 1094); conditions: higher = more signal;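 also: score merges spot fluorescence near 667 nm with spot signal-to-noise ratio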
# [8] = tested on: Noggin (protein binding on small-molecule microarray); assay: Noggin binders on small-molecule microarray, primary screen, biochemical, 635/667 nm fluorescence (AID 1095); conditions: 635 nm fluorescence, higher = more signal;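 also: score merges 667 nm feature fluorescence with signal to noise over triplicate slides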
# [9] = target: Neurogenic locus notch homolog protein 3 (Homo sapiens) (UniProt Q9UM47); assay: NOTCH3 binders on small-molecule microarray, primary screen, biochemical, 635/667 nm fluorescence (AID 1096); conditions: NOTCH3 binding, 635 nm fluorescence, higher = more signal
# [10] = small-molecule microarray binders of probe aEGFR, primary screen, biochemical, biotinylated probe, 635/667 nm fluorescence (AID 1097); conditions: higher = more signal;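 also: probe is a biotinylated anti-EGFR antibody binding compounds printed on slides; score combines fluorescence near 667 nm and signal to noise of each spot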
# Chain of Torsin-1A-interacting protein 2 (Homo sapiens) (Q8NFQ8 whole entry, looked up): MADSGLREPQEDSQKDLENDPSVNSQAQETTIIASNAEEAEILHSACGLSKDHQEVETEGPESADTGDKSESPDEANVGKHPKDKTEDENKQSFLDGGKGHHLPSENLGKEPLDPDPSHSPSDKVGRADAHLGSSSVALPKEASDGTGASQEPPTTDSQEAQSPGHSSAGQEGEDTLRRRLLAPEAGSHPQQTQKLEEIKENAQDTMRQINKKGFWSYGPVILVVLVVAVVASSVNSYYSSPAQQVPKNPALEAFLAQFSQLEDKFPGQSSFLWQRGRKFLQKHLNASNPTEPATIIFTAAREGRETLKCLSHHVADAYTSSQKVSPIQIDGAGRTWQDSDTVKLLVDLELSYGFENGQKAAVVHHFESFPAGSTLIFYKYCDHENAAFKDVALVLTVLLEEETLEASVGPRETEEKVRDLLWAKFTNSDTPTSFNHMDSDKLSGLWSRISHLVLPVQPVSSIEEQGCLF
# Chain of Neurogenic locus notch homolog protein 3 (Homo sapiens) (Q9UM47 whole entry, looked up): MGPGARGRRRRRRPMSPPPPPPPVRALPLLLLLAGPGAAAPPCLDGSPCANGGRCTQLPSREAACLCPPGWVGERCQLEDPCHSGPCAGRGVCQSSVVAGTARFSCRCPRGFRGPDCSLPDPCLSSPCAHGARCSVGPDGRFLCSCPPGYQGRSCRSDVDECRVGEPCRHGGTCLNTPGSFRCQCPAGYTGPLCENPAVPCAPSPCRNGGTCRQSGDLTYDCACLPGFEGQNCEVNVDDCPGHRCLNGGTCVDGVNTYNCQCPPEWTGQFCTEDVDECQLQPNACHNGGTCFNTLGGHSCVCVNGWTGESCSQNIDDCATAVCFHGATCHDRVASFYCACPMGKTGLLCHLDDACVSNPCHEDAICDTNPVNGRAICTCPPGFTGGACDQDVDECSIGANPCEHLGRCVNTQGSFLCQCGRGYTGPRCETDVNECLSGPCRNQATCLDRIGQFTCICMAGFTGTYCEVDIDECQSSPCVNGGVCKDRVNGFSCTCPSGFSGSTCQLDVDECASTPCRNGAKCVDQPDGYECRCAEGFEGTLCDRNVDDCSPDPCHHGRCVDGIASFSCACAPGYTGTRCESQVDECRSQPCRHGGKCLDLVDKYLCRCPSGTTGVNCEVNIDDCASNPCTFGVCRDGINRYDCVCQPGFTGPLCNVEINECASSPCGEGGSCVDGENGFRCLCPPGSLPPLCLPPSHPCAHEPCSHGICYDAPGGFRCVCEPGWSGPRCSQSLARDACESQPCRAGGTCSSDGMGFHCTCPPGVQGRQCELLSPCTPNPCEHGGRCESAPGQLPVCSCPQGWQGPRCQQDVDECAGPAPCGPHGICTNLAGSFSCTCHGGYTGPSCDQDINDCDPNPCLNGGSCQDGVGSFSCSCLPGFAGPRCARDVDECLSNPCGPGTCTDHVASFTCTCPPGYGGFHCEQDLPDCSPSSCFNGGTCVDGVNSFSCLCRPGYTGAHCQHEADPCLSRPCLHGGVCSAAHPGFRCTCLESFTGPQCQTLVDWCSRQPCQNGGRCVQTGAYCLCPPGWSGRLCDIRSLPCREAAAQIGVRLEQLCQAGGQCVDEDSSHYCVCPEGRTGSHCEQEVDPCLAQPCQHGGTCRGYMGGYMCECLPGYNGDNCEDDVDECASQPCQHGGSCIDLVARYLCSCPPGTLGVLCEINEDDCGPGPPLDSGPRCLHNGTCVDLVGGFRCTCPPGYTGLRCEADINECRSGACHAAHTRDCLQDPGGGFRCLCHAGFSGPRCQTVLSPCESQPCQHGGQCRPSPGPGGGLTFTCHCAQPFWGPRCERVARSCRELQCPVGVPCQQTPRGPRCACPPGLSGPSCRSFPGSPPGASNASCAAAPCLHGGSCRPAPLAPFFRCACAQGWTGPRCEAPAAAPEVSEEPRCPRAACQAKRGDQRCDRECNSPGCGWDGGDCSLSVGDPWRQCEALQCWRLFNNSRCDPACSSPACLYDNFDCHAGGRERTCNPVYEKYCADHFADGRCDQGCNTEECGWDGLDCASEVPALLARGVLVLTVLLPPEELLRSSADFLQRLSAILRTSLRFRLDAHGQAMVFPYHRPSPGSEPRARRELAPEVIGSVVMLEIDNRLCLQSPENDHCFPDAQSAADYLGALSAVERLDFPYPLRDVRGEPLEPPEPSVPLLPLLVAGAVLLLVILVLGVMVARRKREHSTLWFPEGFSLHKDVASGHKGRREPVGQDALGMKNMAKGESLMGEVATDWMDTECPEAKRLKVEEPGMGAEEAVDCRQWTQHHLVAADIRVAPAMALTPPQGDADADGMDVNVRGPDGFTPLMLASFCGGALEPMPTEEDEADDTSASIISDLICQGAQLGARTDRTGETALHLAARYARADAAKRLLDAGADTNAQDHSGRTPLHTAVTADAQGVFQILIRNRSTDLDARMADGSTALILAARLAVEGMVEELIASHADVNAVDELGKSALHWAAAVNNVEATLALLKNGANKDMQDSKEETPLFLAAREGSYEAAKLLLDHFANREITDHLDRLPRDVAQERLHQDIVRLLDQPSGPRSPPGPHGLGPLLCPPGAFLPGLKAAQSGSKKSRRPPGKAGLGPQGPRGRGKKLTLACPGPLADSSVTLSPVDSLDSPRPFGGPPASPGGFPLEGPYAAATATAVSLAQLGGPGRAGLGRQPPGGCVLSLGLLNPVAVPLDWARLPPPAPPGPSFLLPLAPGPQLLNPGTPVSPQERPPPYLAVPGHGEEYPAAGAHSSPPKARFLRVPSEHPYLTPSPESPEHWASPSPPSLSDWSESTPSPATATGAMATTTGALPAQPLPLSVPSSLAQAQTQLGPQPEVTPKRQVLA
compound,measurement,setting,value
NC(=O)NCC#Cc1ccc2c(c1)[C@]1(C(=O)N2)[C@H](c2ccc(O)cc2)N2[C@H](c3ccccc3)[C@H](c3ccccc3)OC(=O)[C@H]2[C@@H]1C(=O)N1CCN(c2ncccn2)CC1,composite z-score,[1],1.01
same,z-score,[2],0.113 (inactive)
same,z-score,[3],-0.923 (inactive)
same,z-score,[4],1.6 (inactive)
same,composite z-score,[5],1.45
same,z-score,[6],1.1 (inactive)
same,composite z-score,[7],0.28
same,composite z-score,[8],-0.228
same,composite z-score,[9],-0.334
same,composite z-score,[10],0.0193
C[C@H]1C2[C@H](Cc3ccccc3)NC(=O)[C@]23C(=O)N[C@H](Cc2ccccc2)C(=O)N[C@H](Cc2ccccc2)C(=O)NC/C=C/CCC/C=C/C3[C@@H]2O[C@]12C (stereo not given in full),composite z-score,[1],0.786
same,z-score,[2],0.524 (inactive)
same,z-score,[3],-1.84 (inactive)
same,z-score,[4],0.254 (inactive)
same,composite z-score,[5],2.17
same,z-score,[6],1.35 (inactive)
same,composite z-score,[7],-0.241
same,composite z-score,[8],1.58
same,composite z-score,[9],0.62
same,composite z-score,[10],-0.152
O=C1c2ccccc2[C@@]2(Cc3ccccc3N(Cc3ccccc3)C2=O)[C@H](c2ccc(CO)cc2)N1Cc1ccccc1C(F)(F)F,composite z-score,[1],-0.325
same,z-score,[2],0.376 (inactive)
same,z-score,[3],-0.666 (inactive)
same,z-score,[4],-1.11 (inactive)
same,composite z-score,[5],2.03
same,z-score,[6],0.127 (inactive)
same,composite z-score,[7],-0.222
same,composite z-score,[8],-0.848
same,composite z-score,[9],0.117
same,composite z-score,[10],-0.243
C=C[C@@H](C)[C@@H](OC(=O)Nc1ccc(OC)cc1)c1ccc(O)c2ccccc12,composite z-score,[1],0.906
same,z-score,[2],-24.7 (active)
same,z-score,[3],-20.9 (active)
same,z-score,[4],-3.73 (inactive)
same,composite z-score,[5],1.15
same,z-score,[6],1.02 (inactive)
same,composite z-score,[7],-0.17
same,composite z-score,[8],1.15
same,composite z-score,[9],0.514
same,composite z-score,[10],-0.116
CCOC(=O)C=Cc1cccc(OC)c1O,composite z-score,[1],0.124
same,z-score,[2],-9.3 (active)
same,z-score,[3],-7.21 (inactive)
same,z-score,[4],-0.346 (inactive)
same,composite z-score,[5],0.0496
same,z-score,[6],-0.0998 (inactive)
same,composite z-score,[7],-0.249
same,composite z-score,[8],-1.09
same,composite z-score,[9],-0.125
same,composite z-score,[10],-0.209
O=c1cccc(-c2ccccc2)o1,composite z-score,[1],-0.159
same,z-score,[2],-1.42 (inactive)
same,z-score,[3],-3.79 (inactive)
same,z-score,[4],-0.482 (inactive)
same,composite z-score,[5],-0.568
same,z-score,[6],-0.528 (inactive)
same,composite z-score,[7],-0.18
same,composite z-score,[8],-0.124
same,composite z-score,[9],-0.435
same,composite z-score,[10],-0.136
C=CCN1C(=O)[C@@]2(O[C@@H](CCO)[C@H]([Si](C)(C)c3ccc(OC)cc3)[C@H]2C)c2cc(N3C(=O)COc4ccccc43)ccc21,composite z-score,[1],1.45
same,z-score,[2],1.64 (inactive)
same,z-score,[3],0.842 (inactive)
same,z-score,[4],35.4 (active)
same,composite z-score,[5],1.81
same,z-score,[6],0.375 (inactive)
same,composite z-score,[7],-0.275
same,composite z-score,[8],0.17
same,composite z-score,[9],0.4
same,composite z-score,[10],-0.178
COCCn1c(C(=O)N2CCCC2)cc2c1C[C@H]1CN(C(=O)c3ccccc3)[C@@](Cc3ccc(OC)cc3)(C(=O)OC)[C@@H]21,composite z-score,[1],0.0027
same,z-score,[2],-2.08 (inactive)
same,z-score,[3],0.422 (inactive)
same,z-score,[4],-0.651 (inactive)
same,composite z-score,[5],1.72
same,z-score,[6],0.0251 (inactive)
same,composite z-score,[7],0.656
same,composite z-score,[8],-0.843
same,composite z-score,[9],1.1
same,composite z-score,[10],0.147
COc1ccc(C(=O)Nc2cccc(CN3C(=O)[C@@]4(O[C@@H](CCn5cc([C@H](O)c6ccccc6)nn5)[C@H]([Si](C)(C)c5ccc(OC)cc5)[C@H]4C)c4ccccc43)c2)cc1,composite z-score,[1],0.677
same,z-score,[2],-0.384 (inactive)
same,z-score,[3],-1.17 (inactive)
same,z-score,[4],0.0585 (inactive)
same,composite z-score,[5],1.11
same,z-score,[6],-0.594 (inactive)
same,composite z-score,[7],0.0123
same,composite z-score,[8],1.58
same,composite z-score,[9],0.806
same,composite z-score,[10],-0.0947
[N-]=[N+]=NCc1ccccc1C[C@@]1(C(=O)NCc2ccccc2)N=C(c2ccc(OCCCO)cc2)O[C@@H]1c1ccccc1CN=[N+]=[N-],composite z-score,[1],1.57
same,z-score,[2],-1.34 (inactive)
same,z-score,[3],0.0392 (inactive)
same,z-score,[4],36 (active)
same,composite z-score,[5],3.25
same,z-score,[6],1.16 (inactive)
same,composite z-score,[7],0.395
same,composite z-score,[8],0.234
same,composite z-score,[9],0.756
same,composite z-score,[10],0.0157
CCN(CC)c1ccc(N2CC=CC34O[C@@H]5/C=C\CCC(C)OC(=O)C5[C@H]3C(=O)N(CCCCCCO)[C@@H]4C2=O)cc1 (stereo not given in full),composite z-score,[1],-0.661
same,z-score,[2],-0.13 (inactive)
same,z-score,[3],-0.147 (inactive)
same,z-score,[4],0.252 (inactive)
same,composite z-score,[5],0.989
same,z-score,[6],0.477 (inactive)
same,composite z-score,[7],-0.204
same,composite z-score,[8],-0.668
same,composite z-score,[9],-0.318
same,composite z-score,[10],-0.21
CCCC[C@H]1OB(O)C[C@H]2C1=C(COc1ccccc1)C[C@H]1C(=O)N(Cc3ccccc3)C(=O)[C@H]12,composite z-score,[1],0.385
same,z-score,[2],-1.87 (inactive)
same,z-score,[3],-1.54 (inactive)
same,z-score,[4],-1.6 (inactive)
same,composite z-score,[5],1.33
same,z-score,[6],0.194 (inactive)
same,composite z-score,[7],-0.121
same,composite z-score,[8],1.51
same,composite z-score,[9],0.862
same,composite z-score,[10],-0.0828
CCOC(=O)C[C@H]1[C@H](OC(=O)c2cc3ccccc3oc2=O)[C@@H](NC(=O)c2ccc3ccccc3c2)c2cc(OCCCO)ccc2N1C(=O)c1ccccc1,composite z-score,[1],1.13
same,z-score,[2],-0.087 (inactive)
same,z-score,[3],-1.05 (inactive)
same,z-score,[4],0.41 (inactive)
same,composite z-score,[5],1.6
same,z-score,[6],1.06 (inactive)
same,composite z-score,[7],-0.139
same,composite z-score,[8],0.798
same,composite z-score,[9],0.983
same,composite z-score,[10],-0.0829
C=CCOC(=O)[C@H]1[C@@H]2C(=O)O[C@@H](c3ccccc3)[C@@H](c3ccccc3)N2[C@@H](c2ccc(OCCOC(=O)[C@H]3C[C@H]4C(=O)N[C@@H](CCCC[N+](C)(C)C)C(=O)N4[C@H]3c3ccc(O)cc3)cc2)[C@]12C(=O)Nc1ccccc12,composite z-score,[1],-0.146
same,z-score,[2],-0.193 (inactive)
same,z-score,[3],-2.55 (inactive)
same,z-score,[4],-1.05 (inactive)
same,composite z-score,[5],1.68
same,z-score,[6],-0.405 (inactive)
same,composite z-score,[7],0.126
same,composite z-score,[8],1.08
same,composite z-score,[9],0.321
same,composite z-score,[10],-0.194
Cc1ccc(N2C(=O)c3ccccc3[C@@H](C(=O)NC(C)C)[C@@H]2c2ccc(CO)cc2)nc1,composite z-score,[1],0.528
same,z-score,[2],-1.14 (inactive)
same,z-score,[3],-0.958 (inactive)
same,z-score,[4],-1.62 (inactive)
same,composite z-score,[5],3.07
same,z-score,[6],-0.113 (inactive)
same,composite z-score,[7],-0.0336
same,composite z-score,[8],-0.0751
same,composite z-score,[9],-0.528
same,composite z-score,[10],-0.115
CN(C)CCCN1C(=O)[C@@]2(c3ccc([N+](=O)[O-])cc3)CC(=O)N(C3CCCCC3)[C@@H]2c2ccc(CO)cc21,composite z-score,[1],-0.282
same,z-score,[2],-1.34 (inactive)
same,z-score,[3],-1.09 (inactive)
same,z-score,[4],-2.61 (inactive)
same,composite z-score,[5],-0.933
same,z-score,[6],-1.22 (inactive)
same,composite z-score,[7],-0.142
same,composite z-score,[8],-0.233
same,composite z-score,[9],-0.0488
same,composite z-score,[10],-0.103
C=CCN1C(=O)[C@@]2(O[C@@H](CCO)[C@H]([Si](C)(C)c3ccc(OC)cc3)[C@H]2C)c2cc(NC(C)=O)ccc21,composite z-score,[1],1.15
same,z-score,[2],0.0173 (inactive)
same,z-score,[3],-1.67 (inactive)
same,z-score,[4],-0.741 (inactive)
same,composite z-score,[5],1.96
same,z-score,[6],-0.203 (inactive)
same,composite z-score,[7],-0.0231
same,composite z-score,[8],1.23
same,composite z-score,[9],0.725
same,composite z-score,[10],0.118
CCCCCCCCCCC(O)C1C=CC2C(=O)N(c3ccccc3)C(=O)C2N1Nc1ccc([N+](=O)[O-])cc1 (stereo not given),composite z-score,[1],1.57
same,z-score,[2],0.0819 (inactive)
same,z-score,[3],0.23 (inactive)
same,z-score,[4],26.7 (active)
same,composite z-score,[5],3.25
same,z-score,[6],-0.734 (inactive)
same,composite z-score,[7],-0.0059
same,composite z-score,[8],0.186
same,composite z-score,[9],1.09
same,composite z-score,[10],-0.0828
